Results from PubChem BioAssay (NCI).
Compounds without any hit were thinned out: in the full panel of roughly 83,000, 20% have a hit.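 A percent growth of 40 corresponds to 60% growth inhibition; 0 means no net growth; -100 means all cells died. Active threshold: below 10.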 A number with no mark means an inactive call. Calls of active or inactive are those of the source.

These compounds were tested on MDA-MB-468 breast (assay: NCI-60 one-dose screen, 48 h (100 = growth as untreated, 0 = no growth, -100 = all killed)). Settings: 10 µM unless noted.

Row | SMILES | growth
1 | COc1ccc(-c2cc(-c3ccccc3)nc(N3CCN(CCNc4ccnc5cc(Cl)ccc45)CC3)n2)cc1 | -54.7% (active)
2 | Nc1ccc(N=Nc2ccc(O)cc2)c(N)n1 | 83.4%
3 | CN(C)CCNc1nc2c3cc(Cl)ccc3nn2c2ccccc12 | 74.2%
4 | Nc1n[nH]c2ccc([C@@H]3Nc4c(F)cc5[nH]ncc5c4[C@H]4C5CCC(C5)[C@@H]34)cc12 (stereo not given in full) | -4.88% (active)
5 | CCCC1(CN2c3ccccc3Sc3ccc(Cl)cc32)CCN(CC)C1 (stereo not given) | -64.2% (active)
6 | CN1C(=O)/C(=C/c2ccc(C(=O)Nc3ncc(Cc4ccccc4Cl)s3)cc2)SC1=S | 40.3%
7 | COc1ccccc1NC(=O)OCC12COCN1COC2 | 101%
8 | COc1ccc(-c2nn(-c3cccc(NC(=O)Nc4ccccc4)c3)cc2-c2ccncc2)cc1Cl | 29.4%
9 | c1ccc2c(c1)CN(CCCN1CCOCC1)C2 | 89.7%
10 | C=C(CNCCc1ccc(O)cc1)[C@@H]1CC[C@]2(CO)CC[C@]3(C)[C@H](CC[C@@H]4[C@@]5(C)CCC(=O)C(C)(C)[C@@H]5CC[C@]43C)[C@@H]12 | 8.97% (active)
11 | C=CCNc1nnc(C)s1 | 104%
12 | CCOC(=O)/C=C(/C)Sc1cc(O)c2ccccc2c1O | 29.9%
13 | CCCCCCCCCCCCCC(=O)Oc1ccc[nH]c1=O | 89.4%
14 | O=C1C(c2ccccc2)C2C=CC(C2)N1O (stereo not given) | 98.9%
15 | COc1cc2c(c(OC)c1OC)C(=O)CC(c1cccc(NC(=O)c3ccc(Br)cc3)c1)O2 (stereo not given) | 12.1%
16 | CCn1cc(Cc2cc(C(=O)Nc3cc4cc(OC)c(OC)cc4c(C)n3)ccc2Cl)cn1 | 35.5%
17 | COc1cc(-c2ccc(-c3ccc(C(=N)N)cc3)s2)cc(OC)c1OC | -22.8% (active)
18 | Cn1cc(-c2cc(N)n3nc(-c4cn(C)c5ccc(Cl)cc45)cc3n2)c2cc(Cl)ccc21 | 96.3%
19 | CN1C(=O)/C(=C2\SC(=Nc3ccccc3)N(Nc3ccccc3)C2=O)c2ccccc21 | 94.7%
20 | COc1cc(/C=C2\CN(C(=O)CCN3CCC(=NO)CC3)C/C(=C\c3cc(OC)c(OC)c(OC)c3)C2=O)cc(OC)c1OC | -41.2% (active)
21 | COc1cc(/C=C2\C(=O)Nc3cc(C)c(O)cc32)cc(OC)c1OC | 29.3%
22 | CC(=O)C(C)Cc1cc2c(cc1C)C(C)(C)CCC2(C)C (stereo not given) | 97.6%
23 | Cc1cccc(-[n+]2noc(N)n2)c1 | 96.4%
24 | O=C1/C(=C/c2ccc([N+](=O)[O-])cc2)COc2ccc(O)cc21 | 77.3%
25 | COc1ccc(C(=O)/C=C/C23c4ccccc4C(c4ccccc42)C2C(=O)NC(=O)C23)cc1 (stereo not given) | 98.7%
